Test results reported in PMC7862700, “An all-to-all approach to the identification of sequence-specific readers for epigenetic DNA modifications on cytosine”.

Tests used:
Assay in all cases: DAPPL (digital affinity profiling via proximity ligation, sequencing); 10 mM Tris-HCl pH 7.5, 50 mM NaCl, 1 mM DTT, 4% glycerol, room temperature, 30 min; GST-TFs on glutathione beads, 16-mer random dsDNA library, 0.1% formaldehyde crosslink after washing; high values mean tight binding
FLI1 = target: T1, FLI1 (Homo sapiens, UniProt Q01543 1-452); details: protein: recombinant; tags: N-terminal GST; dsDNA, one strand shown
T1 sequence: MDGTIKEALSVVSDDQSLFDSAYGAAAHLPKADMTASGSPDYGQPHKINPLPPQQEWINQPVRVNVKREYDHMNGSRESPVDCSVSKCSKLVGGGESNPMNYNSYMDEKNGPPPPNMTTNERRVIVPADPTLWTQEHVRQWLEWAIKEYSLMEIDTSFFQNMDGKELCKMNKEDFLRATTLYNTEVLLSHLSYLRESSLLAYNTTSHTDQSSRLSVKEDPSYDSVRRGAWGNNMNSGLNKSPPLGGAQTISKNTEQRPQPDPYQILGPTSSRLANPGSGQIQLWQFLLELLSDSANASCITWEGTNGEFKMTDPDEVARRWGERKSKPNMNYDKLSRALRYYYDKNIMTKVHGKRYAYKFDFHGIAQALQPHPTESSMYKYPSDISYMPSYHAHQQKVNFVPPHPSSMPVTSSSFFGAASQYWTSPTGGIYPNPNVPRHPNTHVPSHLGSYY
How it was run: (§1)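 Each value of binding signal is a hexamer's read frequency for a factor divided by the same hexamer's frequency in the tag-only sample. Barcoded, bead-captured GST fusions of human transcription factors made in yeast were pooled with that sample and incubated with 200 nmole of a random double-stranded 16-mer DNA library in Tris/NaCl/DTT/glycerol buffer at room temperature for 30 min. Washing, 0.1% formaldehyde crosslinking, proximity ligation, PCR and Illumina NextSeq500 sequencing followed.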

ELK1 = target: T2, ELK1 (Homo sapiens, UniProt P19419 1-428); details: protein: recombinant; tags: N-terminal GST; dsDNA, one strand shown
T2 sequence: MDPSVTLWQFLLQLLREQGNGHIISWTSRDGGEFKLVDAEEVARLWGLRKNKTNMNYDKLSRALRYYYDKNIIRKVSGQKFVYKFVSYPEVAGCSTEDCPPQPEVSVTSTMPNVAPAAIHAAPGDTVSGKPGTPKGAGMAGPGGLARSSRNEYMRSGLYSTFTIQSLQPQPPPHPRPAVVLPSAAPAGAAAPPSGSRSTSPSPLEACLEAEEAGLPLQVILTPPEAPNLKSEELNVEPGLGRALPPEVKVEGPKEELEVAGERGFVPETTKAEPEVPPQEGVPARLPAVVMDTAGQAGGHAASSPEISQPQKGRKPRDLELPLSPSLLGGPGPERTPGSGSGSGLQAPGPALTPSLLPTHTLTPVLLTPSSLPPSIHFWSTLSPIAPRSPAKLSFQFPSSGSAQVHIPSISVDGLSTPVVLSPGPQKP
How it was run: as §1

GABPA = target: T3, GABPA (Homo sapiens, UniProt Q06546 1-454); details: protein: recombinant; tags: N-terminal GST; dsDNA, one strand shown
T3 sequence: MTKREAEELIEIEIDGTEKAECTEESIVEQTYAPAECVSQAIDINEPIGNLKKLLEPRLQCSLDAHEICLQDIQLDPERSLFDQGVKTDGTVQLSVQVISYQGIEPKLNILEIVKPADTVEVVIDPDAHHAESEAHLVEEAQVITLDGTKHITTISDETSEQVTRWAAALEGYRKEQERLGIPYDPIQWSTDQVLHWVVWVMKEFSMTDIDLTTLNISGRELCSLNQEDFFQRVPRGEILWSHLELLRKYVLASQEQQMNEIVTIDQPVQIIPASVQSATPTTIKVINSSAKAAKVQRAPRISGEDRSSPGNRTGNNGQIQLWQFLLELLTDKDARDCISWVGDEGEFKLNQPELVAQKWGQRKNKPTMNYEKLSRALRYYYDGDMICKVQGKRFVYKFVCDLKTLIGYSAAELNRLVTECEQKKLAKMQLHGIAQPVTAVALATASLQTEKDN
How it was run: as §1

ERG = target: T4, ERG (Homo sapiens, UniProt P11308 1-479); details: protein: recombinant; tags: N-terminal GST; dsDNA, one strand shown
T4 sequence: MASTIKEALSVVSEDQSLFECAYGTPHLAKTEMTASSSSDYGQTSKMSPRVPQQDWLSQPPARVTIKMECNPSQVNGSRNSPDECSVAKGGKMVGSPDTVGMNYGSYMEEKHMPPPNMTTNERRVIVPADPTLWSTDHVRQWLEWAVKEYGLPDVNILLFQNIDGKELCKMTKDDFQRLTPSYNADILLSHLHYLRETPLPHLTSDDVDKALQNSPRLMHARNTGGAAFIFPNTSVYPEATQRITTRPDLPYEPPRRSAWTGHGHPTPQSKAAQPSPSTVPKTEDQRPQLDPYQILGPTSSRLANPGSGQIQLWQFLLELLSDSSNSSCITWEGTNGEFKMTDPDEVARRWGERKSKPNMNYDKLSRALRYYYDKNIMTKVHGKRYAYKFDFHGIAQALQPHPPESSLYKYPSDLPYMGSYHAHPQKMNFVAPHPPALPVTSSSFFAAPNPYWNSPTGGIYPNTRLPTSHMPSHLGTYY
How it was run: as §1

ELF1 = ELF1 (Homo sapiens, UniProt P32519 1-619); details: protein: recombinant; tags: N-terminal GST; dsDNA, one strand shown
Sequence of ELF1 (P32519 whole entry): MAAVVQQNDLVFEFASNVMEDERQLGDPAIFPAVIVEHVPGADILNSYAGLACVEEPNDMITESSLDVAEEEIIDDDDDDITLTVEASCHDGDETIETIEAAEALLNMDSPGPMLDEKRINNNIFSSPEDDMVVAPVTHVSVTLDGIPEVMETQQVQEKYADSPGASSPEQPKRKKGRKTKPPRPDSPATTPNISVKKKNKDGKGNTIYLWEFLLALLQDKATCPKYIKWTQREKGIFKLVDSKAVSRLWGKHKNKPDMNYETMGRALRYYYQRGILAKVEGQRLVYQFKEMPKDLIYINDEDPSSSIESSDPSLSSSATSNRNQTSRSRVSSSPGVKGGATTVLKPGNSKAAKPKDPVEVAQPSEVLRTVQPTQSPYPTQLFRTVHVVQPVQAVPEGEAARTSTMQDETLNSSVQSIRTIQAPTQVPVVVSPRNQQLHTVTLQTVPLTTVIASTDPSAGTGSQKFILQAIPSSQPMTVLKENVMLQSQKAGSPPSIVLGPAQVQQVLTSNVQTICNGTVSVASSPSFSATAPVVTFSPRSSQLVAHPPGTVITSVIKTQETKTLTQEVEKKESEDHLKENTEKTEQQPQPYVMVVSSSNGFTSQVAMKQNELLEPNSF
How it was run: as §1

EHF = target: T5, EHF (Homo sapiens, UniProt Q9NZC4 1-300); details: protein: recombinant; tags: N-terminal GST; dsDNA, one strand shown
T5 sequence: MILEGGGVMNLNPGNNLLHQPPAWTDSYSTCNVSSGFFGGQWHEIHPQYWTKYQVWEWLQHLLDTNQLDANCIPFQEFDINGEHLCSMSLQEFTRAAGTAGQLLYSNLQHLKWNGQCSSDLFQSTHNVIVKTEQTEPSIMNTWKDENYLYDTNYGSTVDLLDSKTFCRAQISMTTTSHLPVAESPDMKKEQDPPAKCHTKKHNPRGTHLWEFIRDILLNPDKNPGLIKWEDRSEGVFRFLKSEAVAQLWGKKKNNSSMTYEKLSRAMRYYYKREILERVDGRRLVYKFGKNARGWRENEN
How it was run: as §1

SPI1 = SPI1 (Homo sapiens, UniProt P17947 1-270); details: protein: recombinant; tags: N-terminal GST; dsDNA, one strand shown
How it was run: as §1

SPIB = SPIB (Homo sapiens, UniProt Q01892 1-262); details: protein: recombinant; tags: N-terminal GST; dsDNA, one strand shown
Sequence of SPIB (Q01892 whole entry): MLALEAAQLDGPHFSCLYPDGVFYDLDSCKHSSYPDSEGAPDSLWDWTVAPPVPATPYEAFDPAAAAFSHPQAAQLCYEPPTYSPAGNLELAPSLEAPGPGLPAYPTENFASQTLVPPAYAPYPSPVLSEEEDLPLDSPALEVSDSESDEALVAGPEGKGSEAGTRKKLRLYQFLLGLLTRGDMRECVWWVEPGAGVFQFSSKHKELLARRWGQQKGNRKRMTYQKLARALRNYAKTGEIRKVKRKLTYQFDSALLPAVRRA
How it was run: as §1

ELK3 = target: T6, ELK3 (Homo sapiens, UniProt P41970 1-407); details: protein: recombinant; tags: N-terminal GST; dsDNA, one strand shown
T6 sequence: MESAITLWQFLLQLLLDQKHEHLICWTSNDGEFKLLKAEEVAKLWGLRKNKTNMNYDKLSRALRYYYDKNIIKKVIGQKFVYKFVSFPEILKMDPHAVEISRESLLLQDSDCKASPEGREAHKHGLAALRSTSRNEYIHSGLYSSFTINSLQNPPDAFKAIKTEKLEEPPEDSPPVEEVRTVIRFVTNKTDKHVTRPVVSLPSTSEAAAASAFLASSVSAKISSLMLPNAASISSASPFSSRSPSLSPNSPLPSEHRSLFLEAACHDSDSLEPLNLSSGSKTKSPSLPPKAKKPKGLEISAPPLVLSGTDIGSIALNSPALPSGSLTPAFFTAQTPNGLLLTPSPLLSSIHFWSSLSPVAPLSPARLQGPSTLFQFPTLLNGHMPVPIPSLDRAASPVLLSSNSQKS
How it was run: as §1

FEV = target: T7, FEV (Homo sapiens, UniProt Q99581 1-238); details: protein: recombinant; tags: N-terminal GST; dsDNA, one strand shown
T7 sequence: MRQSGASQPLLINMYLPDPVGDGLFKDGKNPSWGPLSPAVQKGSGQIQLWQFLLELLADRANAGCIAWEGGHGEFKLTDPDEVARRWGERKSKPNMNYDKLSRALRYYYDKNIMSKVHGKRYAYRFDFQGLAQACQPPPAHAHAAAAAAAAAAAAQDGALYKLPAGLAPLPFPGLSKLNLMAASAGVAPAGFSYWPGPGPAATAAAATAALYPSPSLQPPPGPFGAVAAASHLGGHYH
How it was run: as §1

ETV5 = ETV5 (Homo sapiens, UniProt P41161 1-510); details: protein: recombinant; tags: N-terminal GST; dsDNA, one strand shown
Sequence of ETV5 (P41161 whole entry): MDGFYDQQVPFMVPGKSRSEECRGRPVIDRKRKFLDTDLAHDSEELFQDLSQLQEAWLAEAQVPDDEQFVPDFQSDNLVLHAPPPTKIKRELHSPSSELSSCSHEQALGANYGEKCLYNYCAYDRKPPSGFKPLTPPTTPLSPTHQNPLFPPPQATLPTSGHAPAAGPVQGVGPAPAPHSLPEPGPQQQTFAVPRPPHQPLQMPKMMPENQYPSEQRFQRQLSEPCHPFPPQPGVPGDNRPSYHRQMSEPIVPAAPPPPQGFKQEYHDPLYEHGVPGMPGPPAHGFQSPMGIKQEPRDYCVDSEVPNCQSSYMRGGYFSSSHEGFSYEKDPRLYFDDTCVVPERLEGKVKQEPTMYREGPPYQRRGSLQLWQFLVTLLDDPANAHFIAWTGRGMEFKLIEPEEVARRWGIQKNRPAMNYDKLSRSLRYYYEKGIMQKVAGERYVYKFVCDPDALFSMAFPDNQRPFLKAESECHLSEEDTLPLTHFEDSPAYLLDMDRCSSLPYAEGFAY
How it was run: as §1

HSF1 = HSF1 (Homo sapiens, UniProt Q00613 1-529); details: protein: recombinant; tags: N-terminal GST; chain copies: 3; dsDNA, one strand shown
Sequence of HSF1 (Q00613 whole entry): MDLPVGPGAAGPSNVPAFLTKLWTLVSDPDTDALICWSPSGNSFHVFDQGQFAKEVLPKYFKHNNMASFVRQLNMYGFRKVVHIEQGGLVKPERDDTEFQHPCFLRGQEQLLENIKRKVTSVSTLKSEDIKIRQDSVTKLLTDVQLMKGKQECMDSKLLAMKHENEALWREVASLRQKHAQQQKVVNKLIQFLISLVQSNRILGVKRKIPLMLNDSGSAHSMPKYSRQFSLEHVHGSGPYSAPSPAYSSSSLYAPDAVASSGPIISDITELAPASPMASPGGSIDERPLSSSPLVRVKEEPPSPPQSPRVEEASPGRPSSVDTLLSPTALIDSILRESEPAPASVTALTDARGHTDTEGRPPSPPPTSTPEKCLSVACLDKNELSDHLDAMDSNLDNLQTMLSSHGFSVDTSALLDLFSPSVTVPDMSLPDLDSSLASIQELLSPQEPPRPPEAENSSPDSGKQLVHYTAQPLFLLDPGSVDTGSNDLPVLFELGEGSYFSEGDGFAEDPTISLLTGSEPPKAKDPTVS
How it was run: as §1

SPIC = target: T8, SPIC (Homo sapiens, UniProt Q8N5J4 1-248); details: protein: recombinant; tags: N-terminal GST; dsDNA, one strand shown
T8 sequence: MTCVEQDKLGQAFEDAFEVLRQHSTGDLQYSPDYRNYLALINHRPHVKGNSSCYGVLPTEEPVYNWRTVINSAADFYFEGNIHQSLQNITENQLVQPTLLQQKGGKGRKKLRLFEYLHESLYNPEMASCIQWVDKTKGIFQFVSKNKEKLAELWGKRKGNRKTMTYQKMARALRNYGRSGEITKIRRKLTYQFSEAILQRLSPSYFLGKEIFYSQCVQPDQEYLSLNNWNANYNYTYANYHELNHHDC
How it was run: as §1

ELF4 = ELF4 (Homo sapiens, UniProt Q99607 1-663); details: protein: recombinant; tags: N-terminal GST; dsDNA, one strand shown
Sequence of ELF4 (Q99607 whole entry): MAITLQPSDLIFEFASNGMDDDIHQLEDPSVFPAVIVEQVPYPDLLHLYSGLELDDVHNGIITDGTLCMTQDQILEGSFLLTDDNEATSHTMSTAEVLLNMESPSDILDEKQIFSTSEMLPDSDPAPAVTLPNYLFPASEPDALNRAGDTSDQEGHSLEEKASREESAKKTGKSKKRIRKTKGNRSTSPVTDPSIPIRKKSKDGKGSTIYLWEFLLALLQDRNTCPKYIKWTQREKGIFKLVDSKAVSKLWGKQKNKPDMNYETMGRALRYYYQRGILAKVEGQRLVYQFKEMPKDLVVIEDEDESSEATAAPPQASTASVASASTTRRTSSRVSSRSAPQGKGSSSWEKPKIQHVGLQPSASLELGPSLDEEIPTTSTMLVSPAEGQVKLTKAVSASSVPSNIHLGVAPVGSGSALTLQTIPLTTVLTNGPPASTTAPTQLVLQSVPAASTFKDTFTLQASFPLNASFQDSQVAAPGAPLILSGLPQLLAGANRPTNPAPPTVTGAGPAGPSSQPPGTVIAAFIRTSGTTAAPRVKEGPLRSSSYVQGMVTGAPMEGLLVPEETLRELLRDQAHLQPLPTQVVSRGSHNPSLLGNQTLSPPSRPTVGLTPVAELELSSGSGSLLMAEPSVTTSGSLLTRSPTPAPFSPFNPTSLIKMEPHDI
How it was run: as §1

ELK4 = target: T9, ELK4 (Homo sapiens, UniProt P28324-2 1-405); details: protein: recombinant; tags: N-terminal GST; dsDNA, one strand shown
T9 sequence: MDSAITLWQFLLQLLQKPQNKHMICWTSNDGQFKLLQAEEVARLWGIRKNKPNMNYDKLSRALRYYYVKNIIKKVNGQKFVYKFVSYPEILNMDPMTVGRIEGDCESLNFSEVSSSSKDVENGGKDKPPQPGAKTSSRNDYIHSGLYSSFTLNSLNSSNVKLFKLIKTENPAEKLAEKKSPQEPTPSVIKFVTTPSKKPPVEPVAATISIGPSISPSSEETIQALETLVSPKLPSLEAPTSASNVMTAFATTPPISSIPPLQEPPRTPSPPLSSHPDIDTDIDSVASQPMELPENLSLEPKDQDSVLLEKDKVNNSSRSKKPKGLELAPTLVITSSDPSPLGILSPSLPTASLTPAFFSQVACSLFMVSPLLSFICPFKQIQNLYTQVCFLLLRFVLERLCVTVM
How it was run: as §1

ETV2 = target: T10, ETV2 (Homo sapiens, UniProt O00321 1-342); details: protein: recombinant; tags: N-terminal GST; dsDNA, one strand shown
T10 sequence: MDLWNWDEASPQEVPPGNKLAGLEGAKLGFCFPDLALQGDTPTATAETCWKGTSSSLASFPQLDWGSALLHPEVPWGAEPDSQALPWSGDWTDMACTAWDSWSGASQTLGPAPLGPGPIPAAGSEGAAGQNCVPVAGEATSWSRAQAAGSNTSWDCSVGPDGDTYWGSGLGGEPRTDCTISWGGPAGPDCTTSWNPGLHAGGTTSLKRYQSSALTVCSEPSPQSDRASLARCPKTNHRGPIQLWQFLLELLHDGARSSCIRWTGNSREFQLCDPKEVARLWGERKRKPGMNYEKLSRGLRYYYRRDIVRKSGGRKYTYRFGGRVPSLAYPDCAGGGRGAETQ
How it was run: as §1

ELF3 = target: T11, ELF3 (Homo sapiens, UniProt P78545 1-371); details: protein: recombinant; tags: N-terminal GST; dsDNA, one strand shown
T11 sequence: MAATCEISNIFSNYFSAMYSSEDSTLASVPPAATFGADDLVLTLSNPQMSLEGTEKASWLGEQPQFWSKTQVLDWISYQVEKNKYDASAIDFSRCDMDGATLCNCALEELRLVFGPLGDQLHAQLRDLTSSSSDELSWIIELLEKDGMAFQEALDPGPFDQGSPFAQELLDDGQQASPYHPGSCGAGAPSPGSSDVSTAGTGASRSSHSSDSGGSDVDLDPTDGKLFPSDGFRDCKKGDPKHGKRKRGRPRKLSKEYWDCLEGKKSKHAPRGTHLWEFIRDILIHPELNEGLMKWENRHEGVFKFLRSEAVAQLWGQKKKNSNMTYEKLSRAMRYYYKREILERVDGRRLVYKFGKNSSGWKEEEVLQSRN
How it was run: as §1

CRX = CRX (Homo sapiens, UniProt O43186 1-299); details: protein: recombinant; tags: N-terminal GST; dsDNA, one strand shown
Sequence of CRX (O43186 whole entry): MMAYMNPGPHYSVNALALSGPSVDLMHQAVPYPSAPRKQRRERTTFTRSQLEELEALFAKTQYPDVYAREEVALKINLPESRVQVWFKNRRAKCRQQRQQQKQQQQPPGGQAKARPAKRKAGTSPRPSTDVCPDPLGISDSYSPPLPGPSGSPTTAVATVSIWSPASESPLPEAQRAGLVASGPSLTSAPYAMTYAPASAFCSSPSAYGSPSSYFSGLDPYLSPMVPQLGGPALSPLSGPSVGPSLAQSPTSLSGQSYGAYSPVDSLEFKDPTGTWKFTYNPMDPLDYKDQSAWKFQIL
How it was run: as §1

ETV1 = ETV1 (Homo sapiens, UniProt P50549 1-477); details: protein: recombinant; tags: N-terminal GST; dsDNA, one strand shown
Sequence of ETV1 (P50549 whole entry): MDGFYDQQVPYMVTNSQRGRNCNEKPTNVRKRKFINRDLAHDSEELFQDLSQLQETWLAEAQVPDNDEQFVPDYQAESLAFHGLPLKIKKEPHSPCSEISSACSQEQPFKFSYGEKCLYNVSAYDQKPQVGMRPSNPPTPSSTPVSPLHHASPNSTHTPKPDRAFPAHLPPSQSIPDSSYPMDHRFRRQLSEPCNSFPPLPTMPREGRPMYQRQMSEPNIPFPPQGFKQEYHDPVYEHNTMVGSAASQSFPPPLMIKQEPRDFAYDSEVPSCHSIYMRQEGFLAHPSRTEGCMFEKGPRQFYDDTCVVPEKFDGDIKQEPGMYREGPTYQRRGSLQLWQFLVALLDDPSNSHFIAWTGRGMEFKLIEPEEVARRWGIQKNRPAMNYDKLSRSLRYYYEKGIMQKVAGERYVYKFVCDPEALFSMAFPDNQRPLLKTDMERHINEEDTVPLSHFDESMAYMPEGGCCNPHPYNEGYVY
How it was run: as §1

CCATAT
binding signal (FLI1): 1.23 fold enrichment (6-mer frequency, TF over GST control)
binding signal (ELK1): 1.24 fold enrichment (6-mer frequency, TF over GST control)
binding signal (GABPA): 1.19 fold enrichment (6-mer frequency, TF over GST control)
binding signal (ERG): 1.37 fold enrichment (6-mer frequency, TF over GST control)
binding signal (ELF1): 1.22 fold enrichment (6-mer frequency, TF over GST control)
binding signal (EHF): 1.22 fold enrichment (6-mer frequency, TF over GST control)
binding signal (SPI1): 1.16 fold enrichment (6-mer frequency, TF over GST control)
binding signal (SPIB): 1.26 fold enrichment (6-mer frequency, TF over GST control)
binding signal (ELK3): 1.26 fold enrichment (6-mer frequency, TF over GST control)
binding signal (FEV): 1.24 fold enrichment (6-mer frequency, TF over GST control)
binding signal (ETV5): 1.24 fold enrichment (6-mer frequency, TF over GST control)
binding signal (HSF1): 1.12 fold enrichment (6-mer frequency, TF over GST control)
binding signal (SPIC): 1.31 fold enrichment (6-mer frequency, TF over GST control)
binding signal (ELF4): 1.17 fold enrichment (6-mer frequency, TF over GST control)
binding signal (ELK4): 1.13 fold enrichment (6-mer frequency, TF over GST control)
binding signal (ETV2): 1.29 fold enrichment (6-mer frequency, TF over GST control)
binding signal (ELF3): 1.37 fold enrichment (6-mer frequency, TF over GST control)
binding signal (CRX): 1.09 fold enrichment (6-mer frequency, TF over GST control)
binding signal (ETV1): 1.2 fold enrichment (6-mer frequency, TF over GST control)
